From PubChem BioAssay AID1220 (Sanford-Burnham Center for Chemical Genomics, 2008)
About 1,300 (0.68%) of roughly 190,000 compounds were called active. Cut-off read from the data, not from the text of the source: active = inhibition above about 50%; inactive = the rest. Only a selection was taken, and actives are over-represented in it overall.

Each compound was assayed against Mannose-6-phosphate isomerase (Homo sapiens) (UniProt P34949) (assay: human PMI inhibitors, high substrate, primary screen, biochemical, fluorescence intensity, high mannose 6-phosphate (AID 1220)). Conditions: recombinant PMI enzyme, coupled fluorescence intensity; at 20 µM; stronger effect = higher value.
Sequence of Mannose-6-phosphate isomerase (Homo sapiens) (P34949 whole entry, looked up): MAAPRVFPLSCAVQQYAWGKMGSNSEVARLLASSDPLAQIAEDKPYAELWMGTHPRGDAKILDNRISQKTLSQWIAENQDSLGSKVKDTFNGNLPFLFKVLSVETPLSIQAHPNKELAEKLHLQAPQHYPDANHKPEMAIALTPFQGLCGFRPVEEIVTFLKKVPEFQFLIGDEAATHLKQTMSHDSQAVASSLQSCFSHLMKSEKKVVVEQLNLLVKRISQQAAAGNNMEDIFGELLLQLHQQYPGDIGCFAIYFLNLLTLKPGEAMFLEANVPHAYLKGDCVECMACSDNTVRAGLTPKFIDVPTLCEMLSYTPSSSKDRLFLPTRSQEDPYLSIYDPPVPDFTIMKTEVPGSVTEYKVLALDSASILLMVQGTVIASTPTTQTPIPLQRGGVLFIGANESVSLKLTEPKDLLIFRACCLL

O=[N+]([O-])c1ccc2c(c1Nc1ccccc1)=NC1(CCCCC1)N=2 was tested. Which inhibition did it give?
The inhibition was 58.9% (active).

For CCC1Cc2c(nc(N)c3c(N)nc(N4CCOCC4)c(C#N)c23)O1 (centres undefined), which inhibition is on record?
The inhibition was 61.5% (active).

For COc1cccc(C(=O)C2CCCN(C(=O)c3cccc(C#CC(C)(C)O)c3)C2)c1 (centres undefined), which inhibition is on record?
The inhibition was 13% (inactive).

How did the inhibition turn out when COc1ccc(N2CC(NC(=O)NCC(C)C)CC2=O)cc1 (centres undefined) was run?
The inhibition was 7.2% (inactive).

With CCOC(=O)/C(C#N)=C1/C(=O)N(Cc2ccccc2)c2ccccc21 as the compound, how does the inhibition read?
Its inhibition is 66.7% (active).

How did the inhibition turn out when CN(C)/C=C/C(=O)c1cc(N2CCOCC2)ccc1[N+](=O)[O-] was run?
Its inhibition is 55.9% (active).

With Cc1cc2cc(NC(=O)c3ccco3)ccc2[nH]1 as the compound, how does the inhibition read?
Its inhibition is 10.8% (inactive).

COc1ccccc1NC(=O)Nc1cc(NC(=O)Nc2ccccc2OC)c(C)nc1C was tested. Which inhibition did it give?
The inhibition was -9.6% (inactive).

How did the inhibition turn out when O=C(NCC1OCCCN1S(=O)(=O)c1cc(F)ccc1F)C(=O)NC1CCCCC1 (centres undefined) was run?
Its inhibition is -0.8% (inactive).

With CCN(CC)c1ccc(/C=N/N2CCN(Cc3cccc4ccccc34)CC2)c(O)c1 as the compound, how does the inhibition read?
The inhibition was 30.7% (inactive).

For COC(=O)[C@@H](N)Cc1ccc(O)cc1, which inhibition is on record?
Its inhibition is 6.4% (inactive).

Which inhibition does the source give for CCOC(=O)/C(=C/c1ccc(OC(=O)c2ccccc2)cc1)C(C)=O here?
Its inhibition is 4.7% (inactive).

How did the inhibition turn out when CCOc1cc(NC(=S)NC)c(OCC)cc1NC(=O)c1ccc(OC)cc1 was run?
Its inhibition is 49.8% (inactive).

With O=C(NCCc1ccc(Cl)cc1)c1cnc2n(c1=O)CCS2 as the compound, how does the inhibition read?
Its inhibition is 4.8% (inactive).

How did the inhibition turn out when Cc1ccc(S(=O)(=O)c2c(N)n(Cc3ccco3)c3nc4ccccc4nc23)cc1 was run?
The inhibition was -3.1% (inactive).

For CCOC(=O)C1CCN(S(=O)(=O)c2ccc(C(=O)OC)cc2)CC1, which inhibition is on record?
Its inhibition is -3.3% (inactive).

CC1=CC(=O)C=C(C)C1=NOc1ccccc1[N+](=O)[O-] was tested. Which inhibition did it give?
Its inhibition is 54.8% (active).

How did the inhibition turn out when CC1=CC(=O)C=C(C)C1=NOC(=O)/C=C\c1ccccc1 was run?
The inhibition was 22% (inactive).

CC1CN(C)C(C)C/C1=N\Oc1ccc([N+](=O)[O-])cc1 (centres undefined) was tested. Which inhibition did it give?
The inhibition was -6.4% (inactive).

For COC(=O)c1oc2ccccc2c1NC(=O)CN1CCCC1, which inhibition is on record?
The inhibition was 6.8% (inactive).

For O=C(O)/C=C/C(=O)Nc1ccc2nccnc2c1, which inhibition is on record?
Its inhibition is 56.2% (active).

Which inhibition does the source give for Fc1ccc(-n2nnc(-c3cccnc3)n2)cc1 here?
Its inhibition is -1.8% (inactive).

Which inhibition does the source give for CCN(CC)S(=O)(=O)c1cccc(C(=O)OCC(=O)NC(C)c2ccccc2)c1 (centres undefined) here?
The inhibition was -2.8% (inactive).

With CCCC(=O)Nc1nnc(C2CCCO2)s1 (centres undefined) as the compound, how does the inhibition read?
The inhibition was 17.6% (inactive).

How did the inhibition turn out when CN=c1scc(-c2cccs2)n1/N=C/c1ccccc1O was run?
The inhibition was 14.7% (inactive).

For Cc1ccc(C2=NN(CC(=O)NCc3cccs3)C(=O)CC2)cc1, which inhibition is on record?
The inhibition was 3.3% (inactive).

How did the inhibition turn out when Cc1ccc2oc(=O)c(/C=C(\O)CC(C)C)nc2c1 was run?
Its inhibition is 10.4% (inactive).

With CCC(=O)NC(c1ccc(OC)cc1)c1c(O)ccc2ccccc12 (centres undefined) as the compound, how does the inhibition read?
The inhibition was 44.2% (inactive).

How did the inhibition turn out when COc1ccc(/C=C/C(=O)NC(=S)N2CCN(C)CC2)cc1 was run?
Its inhibition is -10.4% (inactive).

With Cc1cc(C)n(C(=O)CCCCCC(=O)n2nc(C)cc2C)n1 as the compound, how does the inhibition read?
Its inhibition is -6.2% (inactive).

Which inhibition does the source give for O=C(CCN1C(=O)c2cccnc2C1=O)NC1CCCCCC1 here?
The inhibition was 9.7% (inactive).

Which inhibition does the source give for Cc1ccc(N=Cc2ccc(N(C)C)cc2)cc1 here?
The inhibition was 9.3% (inactive).

Which inhibition does the source give for CCOC(=O)N1CCC2(CC1)C(C#N)=C(N)Oc1c2c(C)nn1-c1cccc(Cl)c1 here?
Its inhibition is -99.5% (inactive).

CC(C)CN(C(=O)CSc1nnc(-c2ccco2)o1)c1c(N)n(Cc2ccccc2)c(=O)[nH]c1=O was tested. Which inhibition did it give?
Its inhibition is -2.6% (inactive).

How did the inhibition turn out when CC(=O)OCCNc1cc(N2CCN(C)CC2)c2noc3c2c1C(=O)c1ccccc1-3 was run?
Its inhibition is 50.5% (active).

With CCOc1cccc(OCCOc2ccc(C(=O)c3ccccc3)cc2)c1 as the compound, how does the inhibition read?
Its inhibition is 10.2% (inactive).

For COc1ccc(-c2cnc(N)nc2-c2ccc(OC)cc2O)cc1, which inhibition is on record?
The inhibition was 11.9% (inactive).

How did the inhibition turn out when O=C(c1ccccc1F)c1cc2c(cc1[N+](=O)[O-])OCCO2 was run?
Its inhibition is 51.7% (active).

Which inhibition does the source give for O=C1c2ccccc2C(=O)c2cc(S(=O)(=O)Nc3ccccc3)ccc21 here?
The inhibition was 60.3% (active).

For COc1cc(CNc2ccc(O)cc2)cc(Br)c1OCc1ccccc1, which inhibition is on record?
Its inhibition is 49.4% (inactive).

For OC(CNc1ccccc1)Cn1ccc2ccccc21 (centres undefined), which inhibition is on record?
Its inhibition is 7.5% (inactive).

For CCCCn1c2nc3ccccc3nc2c2c(=O)n(CCC(C)C)cnc21, which inhibition is on record?
The inhibition was -12.9% (inactive).

With C=CCn1c(N)c(C(=O)Nc2ccc(C)c(C)c2)c2nc3ccccc3nc21 as the compound, how does the inhibition read?
The inhibition was 41.2% (inactive).

For COCCNC(=O)Cn1cc2c(n1)CCC(C)C2 (centres undefined), which inhibition is on record?
The inhibition was 4.1% (inactive).

Which inhibition does the source give for COc1ccc(C(=O)N(CN2CCCC2=O)c2ccccc2OC)cc1OC here?
The inhibition was 18.2% (inactive).

Which inhibition does the source give for COc1ccc([N+](=O)[O-])cc1N(CC(=O)NC1CCCC1)S(C)(=O)=O here?
The inhibition was -1.4% (inactive).

Cc1ccc(OCC(=O)c2cc(C)n(C3CC3)c2C)c([N+](=O)[O-])n1 was tested. Which inhibition did it give?
Its inhibition is 10.6% (inactive).

O=C(CN1CCN(c2ccccc2)CC1)Nc1ccc2c(c1)OCCO2 was tested. Which inhibition did it give?
Its inhibition is -3.7% (inactive).

How did the inhibition turn out when O=C(COC(=O)CCc1ccccc1)Nc1cc(S(=O)(=O)N2CCOCC2)ccc1N1CCCC1 was run?
The inhibition was 7.1% (inactive).

CC1(C)Cc2c(ccc3ccccc23)C2=C(C(=O)N3CCCC3)C(=O)C(=O)N21 was tested. Which inhibition did it give?
The inhibition was 56% (active).

With Cc1cccc(C)c1NC(=O)CC1SC2=NCCN2C1=O (centres undefined) as the compound, how does the inhibition read?
Its inhibition is 6.8% (inactive).

For Cc1ccc(OCC(=O)N/N=C\c2c(C)[nH]n(-c3ccccc3)c2=O)c([N+](=O)[O-])c1, which inhibition is on record?
Its inhibition is -3.5% (inactive).

How did the inhibition turn out when O=C(COC(=O)[C@H](Cc1ccccc1)NC(=O)c1ccco1)NC(c1ccccc1)c1ccccc1 was run?
The inhibition was 11.5% (inactive).

How did the inhibition turn out when CC1CN(C)C(C)C/C1=N/Oc1ccccc1[N+](=O)[O-] (centres undefined) was run?
The inhibition was 42.3% (inactive).

COc1cccc(CN2CCNC(=O)C2CC(=O)NCCn2cccn2)c1OC (centres undefined) was tested. Which inhibition did it give?
Its inhibition is 16.7% (inactive).

With CC1CC1C(=O)OCC(=O)NCc1ccc(Cl)cc1Cl (centres undefined) as the compound, how does the inhibition read?
The inhibition was -7.7% (inactive).

Which inhibition does the source give for COC(=O)c1sccc1NC(=O)CSc1nnnn1-c1ccccc1F here?
The inhibition was 10.3% (inactive).

For O=C(O)C1CN(c2nc(Cl)ccc2[N+](=O)[O-])C1, which inhibition is on record?
Its inhibition is 47.3% (inactive).

For C=CCn1c(SCC(N)=O)nnc1-c1cccc(Br)c1, which inhibition is on record?
Its inhibition is 1% (inactive).

With CCCCOC(=O)c1ccc(NC(=S)NC(=O)c2c(Cl)cnn2C)cc1 as the compound, how does the inhibition read?
The inhibition was 62.3% (active).

How did the inhibition turn out when COc1ccc(/C=N/OCC(=O)Nc2ccc3c(c2)OCO3)c(OC)c1 was run?
The inhibition was 10.9% (inactive).

Which inhibition does the source give for CC(=O)c1cc2c(C)cc(=O)oc2cc1O here?
The inhibition was 11.3% (inactive).

Which inhibition does the source give for Cc1nc2ccc(Cl)cc2nc(C)/c1=N\O here?
The inhibition was 32.9% (inactive).

With O=C(COC(=O)CCOc1ccccc1)Nc1ccc(Cl)cn1 as the compound, how does the inhibition read?
Its inhibition is 9.2% (inactive).

COc1ccc(S(=O)(=O)/N=C2/C=CC(=O)C(C)=C2C)cc1 was tested. Which inhibition did it give?
Its inhibition is 43.8% (inactive).

How did the inhibition turn out when CC1N(C)c2cccc3cccc(c23)N1C was run?
The inhibition was 62.9% (active).

Which inhibition does the source give for N#Cc1c2ccc(O)cc2n2ccccc12 here?
Its inhibition is 62.6% (active).

With Cc1c(C(=O)Oc2cccc3cccnc23)cccc1[N+](=O)[O-] as the compound, how does the inhibition read?
Its inhibition is 36.1% (inactive).

For O=C(NC(=S)Nc1cccc2ncccc12)c1ccccc1, which inhibition is on record?
Its inhibition is 30.3% (inactive).
